As usually defined, the AC50 is the midpoint of the concentration-response curve, whichever way the signal moves.

Here are results for 36 compounds from PubChem BioAssay (EPA / NIEHS).

Results filed as inconclusive are left out. Where a structure was tested more than once in an assay, its records may differ in their call. Activity calls are given as the source filed them. How the source made its calls: active means hit-call score of the fitted dose curve at least 0.9, where 1 is the maximum; inconclusive means response in the unintended direction; inactive means score below 0.9.

Experiment [1] addresses D(1A) dopamine receptor (Homo sapiens) (UniProt P21728). The experiment can be described thus: NVS_GPCR_hDRD1: NovaScreen (NVS) G Protein-Coupled Receptor Assay for human Dopamine Receptor D1 (DRD1) (AID 2283269). The method in brief: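 Cell-free radioligand binding to human DRD1 from HEK293 membranes, read 1 h after dosing by filter-based scintillation counting. Loss of signal versus DMSO baseline marks displacement. Primary screen at 25 uM single concentration in duplicate; actives followed up in concentration series.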

Experiment [2] addresses human Thromboxane A2 Receptor (TXA2), TBXA2R (gene 6915) (UniProt P21731). The experiment can be described thus: NVS_GPCR_hTXA2: NovaScreen (NVS) G Protein-Coupled Receptor Assay for human Thromboxane A2 Receptor (TXA2) (AID 2283282).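 Further: actives reduce bound radioligand signal relative to DMSO baseline.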 The procedure, abridged: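 Human platelet-derived receptor preparation incubated with test chemical and radiolabelled ligand for 1 hour, cell-free. Bound label was separated by filtration and counted; displacement relative to DMSO controls gave activity, screened at 25 uM, then titrated.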

Experiment [3] concerns the target human Phosphoinositide 3-kinase alpha (PI3Ka), PIK3CA (gene 5290) (UniProt P42336). The experiment can be described thus: NVS_ENZ_hPI3Ka: NovaScreen (NVS) Enzymatic Assay for human Phosphoinositide 3-kinase alpha (PI3Ka) (AID 2283196). The procedure, abridged: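 Fluorescence/mobility-shift readout of substrate conversion by recombinant enzyme, 1 h post-dosing. Primary screen in duplicate at 25 uM; actives (e.g. ≥30% inhibition) retested in singleton concentration-response, top concentration 50 uM.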

Experiment [4] concerns the target human Vascular Endothelial Growth Factor Receptor 1 (VEGFR1), FLT1 (gene 2321) (UniProt P17948). Put plainly: NVS_ENZ_hVEGFR1: NovaScreen (NVS) Enzymatic Assay for human Vascular Endothelial Growth Factor Receptor 1 (VEGFR1) (AID 2283226). The procedure, abridged:
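Cell-free assay of recombinant human VEGFR1 kinase with substrate, measured 1 h after dosing; fluorescence with electrophoretic mobility-shift separation of substrate and product, referenced to DMSO; primary screen at 25 uM in duplicate, actives then run in concentration series.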

For experiment [5], the target named is chimpanzee Androgen Receptor (AR), AR (gene 747460) (UniProt O97775). The experiment can be described thus: NVS_NR_cAR: NovaScreen (NVS) Nuclear Receptor Binding Assay for chimpanzee Androgen Receptor (AR) (AID 2283346).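 Further: radioligand displacement from AR measured by scintillation counting in a cell-free assay; a loss of bound radioligand signal versus DMSO counts as binding.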 The procedure, abridged: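 Cell-free competition binding with insect-cell (Sf9/Sf21) extracted chimpanzee AR; scintillation signal from lysate at 72 h. Screened in duplicate at 25 uM, then concentration-response for actives; fitting relative to DMSO.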
Sequence of chimpanzee Androgen Receptor (AR), AR (gene 747460) (O97775 whole entry, looked up): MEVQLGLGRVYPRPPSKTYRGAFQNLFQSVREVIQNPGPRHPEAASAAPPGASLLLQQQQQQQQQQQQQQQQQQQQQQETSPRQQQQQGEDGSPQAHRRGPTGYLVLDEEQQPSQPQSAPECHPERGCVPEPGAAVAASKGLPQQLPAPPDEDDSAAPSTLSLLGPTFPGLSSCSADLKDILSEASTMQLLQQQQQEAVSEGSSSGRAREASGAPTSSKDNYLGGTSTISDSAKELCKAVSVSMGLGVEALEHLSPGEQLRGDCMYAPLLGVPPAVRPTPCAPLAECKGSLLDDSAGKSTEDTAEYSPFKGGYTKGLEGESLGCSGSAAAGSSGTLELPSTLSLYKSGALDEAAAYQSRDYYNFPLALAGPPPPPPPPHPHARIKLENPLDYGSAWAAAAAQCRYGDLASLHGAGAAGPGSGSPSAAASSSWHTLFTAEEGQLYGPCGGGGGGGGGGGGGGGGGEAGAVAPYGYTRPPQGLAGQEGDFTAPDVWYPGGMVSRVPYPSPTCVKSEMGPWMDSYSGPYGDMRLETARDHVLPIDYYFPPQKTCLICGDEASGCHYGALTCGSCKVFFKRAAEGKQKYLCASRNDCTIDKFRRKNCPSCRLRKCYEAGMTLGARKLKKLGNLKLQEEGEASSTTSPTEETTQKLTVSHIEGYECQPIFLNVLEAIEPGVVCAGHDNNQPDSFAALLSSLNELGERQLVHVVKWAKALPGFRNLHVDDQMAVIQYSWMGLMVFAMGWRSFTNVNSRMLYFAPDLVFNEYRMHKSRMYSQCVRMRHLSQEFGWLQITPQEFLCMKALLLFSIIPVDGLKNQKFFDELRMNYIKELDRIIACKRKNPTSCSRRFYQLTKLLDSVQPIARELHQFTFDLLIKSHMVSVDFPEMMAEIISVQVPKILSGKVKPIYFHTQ

In experiment [6] the target is Sodium channel protein type 1 subunit alpha (Rattus norvegicus) (UniProt P04774). The experiment can be described thus: NVS_IC_rNaCh_site2: NovaScreen (NVS) Ion Channel Assay for rat Sodium Channel, Site 2 (NaCh) (AID 2283322).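 Further: hit means loss of radioligand binding signal relative to DMSO so AC50 marks displacement.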 The method in brief: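 Membranes: rat forebrain. Format: competitive radioligand displacement, filter separation, scintillation readout, 1 h exposure. Primary screen in duplicate at 25 uM; actives retested in concentration series.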

For experiment [7], the target named is bovine Estrogen Receptor (ER), ESR1 (gene 407238) (UniProt P49884). Put plainly: NVS_NR_bER: NovaScreen (NVS) Nuclear Receptor Binding Assay for bovine Estrogen Receptor (ER) (AID 2283345).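 Further: actives lower the bound radioligand count which means they displace the ER ligand.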 The procedure, abridged:
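Cell-free radioligand binding with receptor from bovine uterine membranes, read by scintillation counting 18 h after dosing. Loss of specific binding was scored against DMSO; primary screen at 25 uM in duplicate, actives then run as concentration series.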

For experiment [8], the target named is Estrogen receptor (Homo sapiens) (UniProt P03372). The experiment can be described thus: NVS_NR_hER: NovaScreen (NVS) Nuclear Receptor Binding Assay for human Estrogen Receptor (ER) (AID 2283348). The method in brief: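 Scintillation signal from bound radioligand was measured 18 hours after chemical addition to cell-free MCF7 protein extracts, with DMSO as baseline. Activity was scored as signal loss; compounds ran first at 25 uM in duplicate.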
Sequence of Estrogen receptor (Homo sapiens) (P03372 whole entry, looked up): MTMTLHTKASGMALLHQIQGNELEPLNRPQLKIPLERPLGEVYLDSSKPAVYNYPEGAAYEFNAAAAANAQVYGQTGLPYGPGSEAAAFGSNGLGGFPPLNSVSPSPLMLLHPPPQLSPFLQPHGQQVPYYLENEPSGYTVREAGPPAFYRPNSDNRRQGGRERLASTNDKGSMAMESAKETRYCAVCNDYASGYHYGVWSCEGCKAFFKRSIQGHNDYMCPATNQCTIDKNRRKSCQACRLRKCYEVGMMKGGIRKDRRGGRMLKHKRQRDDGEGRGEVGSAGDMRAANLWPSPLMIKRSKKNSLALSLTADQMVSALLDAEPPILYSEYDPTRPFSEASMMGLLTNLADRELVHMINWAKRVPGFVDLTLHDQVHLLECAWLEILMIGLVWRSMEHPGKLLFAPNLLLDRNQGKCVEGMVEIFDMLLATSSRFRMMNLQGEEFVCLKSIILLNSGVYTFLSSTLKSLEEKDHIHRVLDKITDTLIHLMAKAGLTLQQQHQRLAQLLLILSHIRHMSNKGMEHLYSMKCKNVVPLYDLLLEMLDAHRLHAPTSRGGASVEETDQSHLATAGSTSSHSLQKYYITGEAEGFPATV

Experiment [9] shares this target. The experiment can be described thus: OT_ER_ERaERa_1440: Odyssey Thera (OT) 24-hour HEK293T Protein-Complementation Assay for Estrogen Receptor-alpha/-alpha Homodimer (AID 2283349).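 Further: hits raise fluorescence above DMSO for agonists and antagonists alike.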 The procedure, abridged: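 Protein-fragment complementation between two human ERα ligand-binding domains (aa 310-547) in stably transfected HEK293T cells was monitored after 24 h treatment, using fluorescence intensity relative to vehicle controls.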

Sequence of bovine Estrogen Receptor (ER), ESR1 (gene 407238) (P49884 whole entry, looked up): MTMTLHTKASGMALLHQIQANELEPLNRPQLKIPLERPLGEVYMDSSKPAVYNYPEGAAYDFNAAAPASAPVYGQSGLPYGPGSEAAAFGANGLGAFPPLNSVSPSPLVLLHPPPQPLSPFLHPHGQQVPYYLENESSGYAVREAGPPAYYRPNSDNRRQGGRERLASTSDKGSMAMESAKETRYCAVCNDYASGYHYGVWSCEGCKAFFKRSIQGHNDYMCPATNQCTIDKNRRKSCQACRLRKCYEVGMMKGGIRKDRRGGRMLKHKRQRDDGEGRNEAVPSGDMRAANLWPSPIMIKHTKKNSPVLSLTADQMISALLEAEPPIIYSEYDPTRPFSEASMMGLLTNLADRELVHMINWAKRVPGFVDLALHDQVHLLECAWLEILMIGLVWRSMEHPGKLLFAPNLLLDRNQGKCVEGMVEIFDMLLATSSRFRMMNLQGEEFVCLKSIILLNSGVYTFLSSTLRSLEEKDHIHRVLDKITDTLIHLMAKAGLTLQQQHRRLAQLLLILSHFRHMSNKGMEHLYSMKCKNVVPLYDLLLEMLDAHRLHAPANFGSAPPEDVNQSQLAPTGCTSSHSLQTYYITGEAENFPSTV
Sequence of human Thromboxane A2 Receptor (TXA2), TBXA2R (gene 6915) (P21731 whole entry, looked up): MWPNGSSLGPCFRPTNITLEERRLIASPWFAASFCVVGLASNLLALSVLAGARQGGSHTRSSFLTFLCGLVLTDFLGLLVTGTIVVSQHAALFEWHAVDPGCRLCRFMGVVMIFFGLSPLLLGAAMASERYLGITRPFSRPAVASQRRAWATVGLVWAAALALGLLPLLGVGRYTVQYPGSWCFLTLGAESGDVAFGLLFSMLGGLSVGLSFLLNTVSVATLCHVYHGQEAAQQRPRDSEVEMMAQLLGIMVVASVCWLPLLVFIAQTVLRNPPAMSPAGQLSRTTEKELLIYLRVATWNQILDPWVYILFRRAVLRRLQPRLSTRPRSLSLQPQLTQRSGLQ
Sequence of human Vascular Endothelial Growth Factor Receptor 1 (VEGFR1), FLT1 (gene 2321) (P17948 whole entry, looked up): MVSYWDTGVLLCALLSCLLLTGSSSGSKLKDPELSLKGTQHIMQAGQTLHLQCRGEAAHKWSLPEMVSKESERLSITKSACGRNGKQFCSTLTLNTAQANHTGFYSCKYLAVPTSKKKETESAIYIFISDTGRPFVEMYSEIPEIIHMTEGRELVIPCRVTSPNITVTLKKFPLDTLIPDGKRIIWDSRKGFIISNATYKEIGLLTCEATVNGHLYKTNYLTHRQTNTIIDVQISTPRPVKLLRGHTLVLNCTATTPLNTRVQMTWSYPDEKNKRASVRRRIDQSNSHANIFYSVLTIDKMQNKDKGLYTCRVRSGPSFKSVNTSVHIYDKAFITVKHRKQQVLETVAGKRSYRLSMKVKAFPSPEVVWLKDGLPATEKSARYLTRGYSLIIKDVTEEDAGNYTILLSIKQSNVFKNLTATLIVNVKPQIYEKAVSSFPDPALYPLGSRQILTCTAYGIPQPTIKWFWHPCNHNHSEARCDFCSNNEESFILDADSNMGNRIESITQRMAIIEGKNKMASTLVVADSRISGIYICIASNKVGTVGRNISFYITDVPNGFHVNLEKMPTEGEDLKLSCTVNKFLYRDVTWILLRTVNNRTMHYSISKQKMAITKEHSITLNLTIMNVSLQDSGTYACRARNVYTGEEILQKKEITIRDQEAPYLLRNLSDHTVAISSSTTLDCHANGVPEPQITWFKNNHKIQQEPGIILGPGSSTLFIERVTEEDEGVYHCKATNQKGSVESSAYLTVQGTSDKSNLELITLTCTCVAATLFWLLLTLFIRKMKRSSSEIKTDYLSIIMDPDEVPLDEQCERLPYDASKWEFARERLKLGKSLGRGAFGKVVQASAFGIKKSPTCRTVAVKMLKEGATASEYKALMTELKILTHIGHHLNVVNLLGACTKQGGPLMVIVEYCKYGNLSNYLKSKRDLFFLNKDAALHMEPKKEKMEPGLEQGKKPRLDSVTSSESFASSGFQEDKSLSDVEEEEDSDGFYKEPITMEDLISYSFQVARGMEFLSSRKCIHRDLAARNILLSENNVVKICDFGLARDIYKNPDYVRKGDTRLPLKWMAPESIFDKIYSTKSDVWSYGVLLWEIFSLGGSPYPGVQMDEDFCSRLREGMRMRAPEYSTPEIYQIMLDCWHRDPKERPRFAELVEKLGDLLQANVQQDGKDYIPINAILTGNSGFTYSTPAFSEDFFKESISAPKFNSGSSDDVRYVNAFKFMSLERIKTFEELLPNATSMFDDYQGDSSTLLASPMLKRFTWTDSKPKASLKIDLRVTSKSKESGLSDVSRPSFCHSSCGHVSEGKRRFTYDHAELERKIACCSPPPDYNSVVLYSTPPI
Sequence of D(1A) dopamine receptor (Homo sapiens) (P21728 whole entry, looked up): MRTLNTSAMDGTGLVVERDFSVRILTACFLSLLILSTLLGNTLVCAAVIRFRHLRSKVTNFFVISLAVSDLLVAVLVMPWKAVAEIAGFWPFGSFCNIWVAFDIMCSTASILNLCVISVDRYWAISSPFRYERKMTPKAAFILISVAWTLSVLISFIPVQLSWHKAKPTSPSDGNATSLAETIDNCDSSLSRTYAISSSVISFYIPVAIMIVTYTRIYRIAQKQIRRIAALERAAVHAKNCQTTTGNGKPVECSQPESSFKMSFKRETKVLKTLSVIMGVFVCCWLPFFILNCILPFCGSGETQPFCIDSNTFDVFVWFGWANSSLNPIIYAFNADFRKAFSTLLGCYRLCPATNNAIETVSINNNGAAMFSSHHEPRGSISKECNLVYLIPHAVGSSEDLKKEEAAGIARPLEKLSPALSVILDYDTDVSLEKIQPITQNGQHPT

For `CCCC(C)CCC(C)=O` (stereo unspecified), the compound was classed as inactive in experiment [1]. As to `CCCCCCCCc1ccc(Nc2ccc(CCCCCCCC)cc2)cc1`, the call in experiment [2] was inactive.

Turning to `CCCOC(=O)CCCCC(=O)OCCC`, the AC50 in experiment [3] is 2 µM (active); in experiment [4], 42.3 µM (active). Moreover, in [5], the call was inactive. Consider `C=COCCCC`, for which, in experiment [2], the AC50 was 25 µM (active). Consider `CCOC(=O)[C@H](C)O`, for which the compound was classed as inactive in [6]. For the compound `Cc1cccc(N)n1`, the outcome in experiment [7] and in [8] was inactive. For `O=C(O)c1ccccc1Nc1cccc(C(F)(F)F)c1`, in experiment [8], the compound was called inactive. Take `[Cl][In]([Cl])[Cl]`: the outcome in experiment [7] was inactive. In experiment [8], the AC50 was 25 µM (active) and the compound was classed as inactive. With `O=S1(=O)OC(c2ccc(O)cc2)(c2ccc(O)cc2)c2ccccc21`, the outcome in [7] and in experiment [9] was inactive. The AC50 in [8] was 13.2 µM (active). In the case of `NC(CO)(CO)CO`, the call in experiment [7], in experiment [8] and in [9] was inactive. Consider `O=C(c1ccccc1)c1ccc(O)c(O)c1O`, for which the compound was called inactive in experiment [7] and in experiment [8]. Turning to `CC(=O)NS(=O)(=O)c1ccc(N)cc1`, the outcome in [8] was inactive. Turning to `COc1ccc(-c2coc3cc(O)ccc3c2=O)cc1`, the outcome in experiment [7] was inactive. The AC50 in experiment [8] was 7.09 µM (active). Turning to `CCCCCCCCCCCCCOP(=O)(O)O`, the compound was called inactive in experiment [7], in experiment [8] and in [9].

As to `C=CC(=O)OCCOC(=O)C=C`, the result in experiment [7] and in experiment [8] was inactive. Regarding `O=C(c1ccc(O)cc1)c1ccc(O)cc1O`, the concentration at half-maximal activity (AC50) in experiment [7] was 2.12 µM (active); in experiment [8], 0.481 µM (active). Regarding `OC1CCCCCCCCCCC1`, the call in experiment [7], in [5] and in [9] was inactive. With `Nc1ccc(Oc2ccc(N)c(N)c2)cc1`, the call in [7] and in experiment [8] was inactive. With `O=C(O)CCCCCCCCCC(=O)O`, the outcome in [8] was inactive.

In the case of `O=C1Nc2ccccc2C1(c1ccc(O)cc1)c1ccc(O)cc1`, the result in experiment [7] and in experiment [8] was inactive. In the case of `Nc1ccc2cc3ccccc3cc2c1`, in [8], the compound was classed as inactive. Consider `CN(C)c1ccc(N=Nc2ccccc2C(=O)O)cc1`, for which the outcome in experiment [7], in experiment [5] and in experiment [9] was inactive. Take `Cc1cccc(N(C)C(=S)Oc2ccc3ccccc3c2)c1`: the result in experiment [7] and in experiment [8] was inactive. Turning to `CCOC(=O)c1ccccc1C(=C1C=C(Br)C(=O)C(Br)=C1)c1cc(Br)c(O)c(Br)c1`, in experiment [7], the compound was called inactive. Regarding `CC(=O)[C@H]1[C@H](C#N)C[C@H]2[C@@H]3CC=C4C[C@@H](O)CC[C@]4(C)[C@H]3CC[C@@]21C`, the outcome in experiment [7], in experiment [8] and in experiment [9] was inactive. On to `CC(C)(C)C(=O)CCc1ccc(Cl)cc1`, for which, in experiment [8], the call was inactive. Same read-out and setting: as for `CC(C)c1ccc2c(c1)CC[C@H]1[C@](C)(CN)CCC[C@]21C`, the entry is “inactive”; as for `COC(=O)C1=C(C)NC(C)=C(C(=O)OCC(C)C)C1c1ccccc1[N+](=O)[O-]` (stereo unspecified), “inactive”. Regarding `Oc1ccc(Cl)cc1Cc1cc(Cl)ccc1O`, in experiment [7], the compound was called inactive. In addition, the AC50 was 16.2 µM (active) in [5], 25 µM (active) in experiment [8] and 11.9 µM (active) in [9].

In the case of `COc1ccc(C(Cl)=C(c2ccc(OC)cc2)c2ccc(OC)cc2)cc1`, in experiment [7], the compound was classed as inactive. In experiment [8], the half-maximal activity concentration (AC50) is 7.49 µM (active). In the same order, the values of `CCOC(=O)N1CCC(=C2c3ccc(Cl)cc3CCc3cccnc32)CC1` are “inactive” and 0.0259 µM (active). As for `[Cl][Bi]([Cl])([c]1ccccc1)([c]1ccccc1)[c]1ccccc1`, the compound was classed as inactive in experiment [7] and in experiment [8]. As for `O=C(OCC1CCC2OC2C1)C1CCC2OC2C1` (stereo unspecified), the call in experiment [7] and in [9] was inactive. For the compound `CCC(=O)Oc1ccc(/C(CC)=C(\CC)c2ccc(OC(=O)CC)cc2)cc1`, the AC50 is 0.00521 µM (active) in experiment [7] and 0.00229 µM (active) in experiment [8]. As for `OC1CCCC1`, the call in experiment [7], in experiment [8] and in experiment [9] was inactive. In the case of `CCC(C)OC(=O)c1ccc(O)cc1` (stereo unspecified), the AC50 in experiment [7] is 9.45 µM (active); in [8], 0.603 µM (active).
